Screen size: about 39,000 compounds; about 3,300 (8.5%) were called active. Only a selection was taken, and actives are over-represented in it overall.

Among the data in the antibiotic and cytotoxicity screens of Wong et al. (2023) are cytotoxicity call values, retold here.

In this assay the test system is HepG2. Description: cytotoxicity call (relative viability < 0.9). Conditions: 10 µM.
For `C[C@H]1CN([C@@H](C)CO)C(=O)Cc2cc(NC(=O)NC3CCCCC3)ccc2O[C@H]1CN(C)S(C)(=O)=O`, the cytotoxicity call was “inactive”.
As for `Cc1ccccc1S(=O)(=O)N1C[C@H](O)COC[C@@H]2O[C@H](CC(=O)N3CCC(Cc4ccccc4)CC3)CC[C@H]21`, the entry is “inactive”; as for `C[C@@H]1CN([C@H](C)CO)C(=O)CCCn2cc(nn2)CO[C@H]1CN(C)S(=O)(=O)c1ccc2c(c1)OCCCO2`, “inactive”; as for `C[C@H]1CN([C@@H](C)CO)C(=O)Cc2cc(NC(=O)C3CC3)ccc2O[C@H]1CN(C)C(=O)Nc1ccccc1`, “inactive”.
With `C[C@@H]1CN([C@H](C)CO)C(=O)c2cc(NC(=O)Nc3ccc(F)cc3)ccc2O[C@@H](C)CCCCO[C@@H]1CN(C)Cc1ccc2c(c1)OCO2` the entry was “inactive”; with `C[C@@H]1CN([C@H](C)CO)C(=O)Cc2cc(NC(=O)Cn3cnnn3)ccc2O[C@@H]1CN(C)C(=O)Nc1ccc(F)cc1`, “inactive”.
With `CN1CCc2c(c3ccccc3n2Cc2ccccc2)C1` the entry was “active”.
For `Cc1ccc(S(=O)(=O)N(C)C[C@H]2Oc3ccc(NS(C)(=O)=O)cc3CC(=O)N([C@H](C)CO)C[C@@H]2C)cc1`, the cytotoxicity call was “inactive”.
With `C[C@@H]1CCCCO[C@@H](CN(C)Cc2ccncc2)[C@@H](C)CN([C@@H](C)CO)C(=O)c2cc(NC(=O)C3CCCCC3)ccc2O1`, the cytotoxicity call is “inactive”.
Regarding `C[C@H]1CN([C@@H](C)CO)S(=O)(=O)c2ccc(C#CC(C)(C)O)cc2O[C@H]1CN(C)Cc1ccccc1`, the cytotoxicity call was “inactive”.
With `C[C@@H]1CN([C@H](C)CO)C(=O)c2cc(NS(=O)(=O)c3ccc(Cl)cc3)ccc2O[C@@H](C)CCCCO[C@@H]1CN(C)C(=O)CCC(F)(F)F` the entry was “inactive”.
With `COc1ccc(NC(=O)N(C)C[C@H]2OCCCC[C@H](C)Oc3ccc(NC(=O)Nc4ccccc4)cc3C(=O)N([C@@H](C)CO)C[C@H]2C)cc1` the entry was “inactive”.
With `C[C@@H]1CN([C@@H](C)CO)C(=O)c2cc(NS(=O)(=O)c3ccccc3)ccc2O[C@H]1CN(C)Cc1ccc(-c2ccccc2)cc1` the entry was “active”.
With `C[C@@H]1CN([C@H](C)CO)S(=O)(=O)c2ccc(/C=C/c3ccccc3)cc2O[C@@H]1CN(C)C(=O)Nc1cc(F)ccc1F`, the cytotoxicity call is “active”.
As for `O=C(C[C@H]1CC[C@@H]2[C@H](COC[C@H](O)CN2S(=O)(=O)c2ccc(Oc3ccccc3)cc2)O1)NCCN1CCCCC1`, the entry is “inactive”; as for `C[C@@H]1CCCCO[C@H](CN(C)Cc2ccncc2)[C@H](C)CN([C@@H](C)CO)C(=O)c2cc(NC(=O)Nc3ccc4c(c3)OCO4)ccc2O1`, “inactive”; as for `C[C@@H]1CN([C@H](C)CO)C(=O)c2cc(NC(=O)Nc3ccc(F)cc3)ccc2O[C@@H](C)CCCCO[C@@H]1CN(C)S(=O)(=O)c1ccccc1`, “inactive”.
With `Cc1noc(C)c1NC(=O)Nc1ccc2c(c1)CC(=O)N([C@@H](C)CO)C[C@@H](C)[C@H](CN(C)S(=O)(=O)c1cn(C)cn1)O2`, the cytotoxicity call was “inactive”.
As for `C[C@@H]1CN([C@@H](C)CO)C(=O)Cc2cc(NC(=O)Nc3ccc4c(c3)OCO4)ccc2O[C@@H]1CN(C)Cc1ccc(Oc2ccccc2)cc1`, the entry is “active”.
As for `CC(C)CC#Cc1ccc2c(c1)O[C@@H](CN(C)C(=O)C1CCOCC1)[C@@H](C)CN([C@@H](C)CO)S2(=O)=O`, the entry is “inactive”.
As for `C[C@@H]1CN([C@H](C)CO)C(=O)c2cccc(NC(=O)CCCCCC(=O)Nc3ccccc3N)c2O[C@@H]1CN(C)C(=O)Nc1ccc(C(F)(F)F)cc1`, the entry is “inactive”.
For `C[C@@H]1CCCCO[C@H](CN(C)S(=O)(=O)c2cn(C)cn2)[C@@H](C)CN([C@@H](C)CO)C(=O)c2cc(NC(=O)c3ccncc3)ccc2O1`, the cytotoxicity call was “inactive”.
With `COc1ccc(CCN(C)CCCOc2ccc(S(=O)(=O)c3[nH]c4ccccc4c3C(C)C)cc2)cc1OC` the entry was “active”.
With `Clc1ccc(COC(Cn2ccnc2)c2ccc(Cl)cc2Cl)c(Cl)c1.O=[N+]([O-])O` (configuration not stated) the entry was “inactive”.
As for `C[C@@H]1CN([C@H](C)CO)C(=O)c2cccc(NS(=O)(=O)c3cccs3)c2O[C@@H]1CN(C)S(=O)(=O)c1cccs1`, the entry is “inactive”; as for `CC12CCC3c4ccc(O)cc4CCC3C1CCC2=O` (configuration not stated), “inactive”; as for `C[C@@H]1CCCCO[C@H](CN(C)C(=O)Nc2cccc3ccccc23)[C@@H](C)CN([C@@H](C)CO)C(=O)c2cc(N(C)C)ccc2O1`, “inactive”.
On to `COc1ccc(CN(C)C[C@H]2OCCCC[C@@H](C)Oc3ccc(NS(=O)(=O)c4cccs4)cc3C(=O)N([C@H](C)CO)C[C@@H]2C)cc1`, for which the cytotoxicity call is “inactive”.
Regarding `C[C@@H]1CCCCO[C@H](CN(C)S(=O)(=O)c2ccccc2)[C@@H](C)CN([C@@H](C)CO)C(=O)c2cc(NC(=O)CCC(F)(F)F)ccc2O1`, the cytotoxicity call was “inactive”.
As for `C[C@@H]1CN([C@H](C)CO)C(=O)Cc2cc(NC(=O)Nc3ccc(C(F)(F)F)cc3)ccc2O[C@H]1CN(C)S(=O)(=O)c1ccc(Cl)cc1`, the entry is “inactive”.
With `Cc1noc(C)c1NC(=O)N(C)C[C@H]1OCCCC[C@H](C)Oc2ccc(NC(=O)c3ccccc3)cc2C(=O)N([C@@H](C)CO)C[C@@H]1C` the entry was “inactive”; with `COc1ccc(S(=O)(=O)Nc2ccc3c(c2)CC(=O)N([C@@H](C)CO)C[C@@H](C)[C@@H](CN(C)Cc2ccc(-c4ccccc4)cc2)O3)cc1`, “inactive”; with `Cc1ccc(S(=O)(=O)N2C[C@H](O)COC[C@H]3O[C@@H](CC(=O)N[C@H]4CCN(Cc5ccccc5)C4)CC[C@@H]32)cc1`, “inactive”.
With `CO[C@H]1CN(C)C(=O)c2ccc(NC(=O)NC(C)C)cc2OC[C@H](C)N(Cc2ccc(-c3ccccn3)cc2)C[C@@H]1C` the entry was “inactive”; with `C[C@@H]1CCCCO[C@@H](CN(C)Cc2ccc(C(F)(F)F)cc2)[C@H](C)CN([C@@H](C)CO)C(=O)c2cc(NS(=O)(=O)c3ccccc3)ccc2O1`, “active”.
Take `C[C@@H]1CCCCO[C@@H](CN(C)C(=O)NC2CCCCC2)[C@H](C)CN([C@@H](C)CO)C(=O)c2cc(NC(=O)CCCCCC(=O)Nc3ccccc3N)ccc2O1`: the cytotoxicity call is “inactive”.
In the case of `C[C@@H]1CN([C@H](C)CO)C(=O)Cc2cc(NS(=O)(=O)c3ccc(F)cc3)ccc2O[C@H]1CN(C)S(=O)(=O)c1ccccc1`, the cytotoxicity call is “inactive”.
With `Cc1cn2c3c(=O)n(C)c(=O)n(C)c3nc2n1CCN1CCOCC1`, the cytotoxicity call is “inactive”.
As for `COc1ccccc1CN(C)C[C@H]1OCc2ccccc2-c2c(n(C)c3ccccc23)C(=O)N([C@H](C)CO)C[C@@H]1C`, the entry is “active”; as for `C[C@H](CO)N1C[C@H](C)[C@@H](CN(C)C(=O)CCC(F)(F)F)OCCCC[C@H](C)Oc2ccc(NC(=O)CCC(F)(F)F)cc2C1=O`, “inactive”; as for `C[C@@H]1CN([C@@H](C)CO)C(=O)c2cc(NS(=O)(=O)c3ccc(Cl)cc3)ccc2O[C@@H](C)CCCCO[C@@H]1CN(C)S(=O)(=O)c1ccccc1`, “active”.
For `C[C@@H]1CCCCO[C@H](CN(C)Cc2ccccc2)[C@H](C)CN([C@H](C)CO)C(=O)c2cc(NC(=O)Nc3ccccc3)ccc2O1`, the cytotoxicity call is “inactive”.
With `C[C@H](N[C@@H](CCc1ccccc1)C(=O)O)C(=O)N1CCC[C@H]1C(=O)O`, the cytotoxicity call is “inactive”.
As to `COc1ccc(NC(=O)N(C)C[C@@H]2OCc3ccccc3-c3c(n(C)c4ccccc34)C(=O)N([C@@H](C)CO)C[C@@H]2C)cc1`, the cytotoxicity call was “inactive”.
With `O=C(C[C@H]1C[C@H]2c3cc(NC(=O)Nc4ccc(C(F)(F)F)cc4)ccc3O[C@H]2[C@H](CO)O1)NCc1cc(F)ccc1F` the entry was “inactive”; with `C[C@H](CO)N1C[C@H](C)[C@H](CN(C)Cc2ccc(-c3ccccc3)cc2)Oc2ccc(NC(=O)Nc3ccc(C(F)(F)F)cc3)cc2CC1=O`, “active”; with `COc1ccc(NC(=O)N(C)C[C@H]2OCCCC[C@H](C)Oc3ccc(NS(=O)(=O)c4ccccc4)cc3C(=O)N([C@@H](C)CO)C[C@@H]2C)cc1`, “inactive”.
With `CCCCc1oc2ccc(NS(C)(=O)=O)cc2c1C(=O)c1ccc(OCCCN(CCCC)CCCC)cc1.Cl` the entry was “active”.
With `C[C@@H]1CCCCO[C@H](CN(C)Cc2ccc3c(c2)OCO3)[C@@H](C)CN([C@@H](C)CO)C(=O)c2cc(NS(=O)(=O)c3ccccc3)ccc2O1` the entry was “inactive”; with `COC(=O)CCc1ccc(OC)cc1O`, “inactive”.
In the case of `COc1ccc([Si](C)(C)[C@H]2[C@H](CCn3cc(CCO)nn3)O[C@@]3(C(=O)N(Cc4cccc(N5C(=O)c6cccc7cccc5c67)c4)c4ccccc43)[C@@H]2C)cc1`, the cytotoxicity call is “inactive”.
`O=C(/C=C/c1ccc(O)c(O)c1)O[C@@H]1C[C@@](O)(C(=O)O)C[C@@H](O)[C@@H]1O`: the cytotoxicity call was “active”.
For the compound `C[C@@H]1CN([C@H](C)CO)C(=O)c2cc(NS(C)(=O)=O)ccc2O[C@H]1CN(C)C(=O)Nc1ccc(C(F)(F)F)cc1`, the cytotoxicity call is “inactive”.
As for `CN(C)CC(=O)N1CC2(C1)[C@@H](c1ccccc1)[C@@H](CO)N2S(C)(=O)=O`, the entry is “inactive”; as for `C[C@H](CO)N1C[C@H](C)[C@H](CN(C)Cc2ccc(Cl)c(Cl)c2)Oc2ccc(NC(=O)Nc3ccc(C(F)(F)F)cc3)cc2CC1=O`, “inactive”; as for `COc1ccc(S(=O)(=O)N(C)C[C@@H]2Oc3ccc(NC(=O)C4CC4)cc3C(=O)N([C@@H](C)CO)C[C@H]2C)cc1`, “inactive”.
As for `CC/C(=C\C(=N\O)C(N)=O)[C@@H](C)[N+](=O)[O-]`, the cytotoxicity call is “inactive”.
With `C[C@@H]1CC[C@@]2(OC1)O[C@H]1C[C@H]3[C@H]4CC=C5C[C@@H](O[C@@H]6O[C@H](CO)[C@@H](O[C@@H]7O[C@@H](C)[C@H](O)[C@@H](O)[C@H]7O[C@@H]7O[C@@H](C)[C@H](O)[C@@H](O)[C@H]7O)[C@H](O)[C@H]6O)CC[C@]5(C)[C@@H]4CC[C@]3(C)[C@H]1[C@@H]2C` the entry was “active”; with `CS(=O)(=O)N1C[C@@H]2COC[C@@]2(CN2CCOCC2)C1`, “inactive”; with `CN(C)CC(=O)N[C@H]1CC[C@H](CC(=O)NCCN2CCCCC2)O[C@H]1CO`, “inactive”.
As for `C=CCNC1=C2C[C@@H](C)C[C@H](OC)[C@H](O)[C@@H](C)/C=C(\C)[C@H](OC(N)=O)[C@@H](OC)/C=C\C=C(/C)C(=O)NC(=CC1=O)C2=O`, the entry is “active”; as for `CCC(=C/[C@H](C)C/C=C/C(C)=C/[C@@H](C)C(=O)[C@@H](C)[C@H](O)[C@@H](C)C/C(C)=C/C(=O)O)/C=C/[C@@H]1OC(=O)C=C[C@@H]1C`, “active”.
